Results taken from ChEMBL document CHEMBL3988442, “University of Dundee, Small-Polar-MMV Screening Library” (2021).
For some of these results: Measured potencies and affinities stand elsewhere.

Key:
Design in all cases: scale not given: direction of the effect not stated beside the values
[1] = target: Protein translocase subunit SecA (Escherichia coli (strain K12)) (UniProt P10408); assay: Assay to Identify E. coli SecA ATPase Inhibitors; type: functional; settings: 30 µM
[2] = target: T1, Ubiquitin-activating enzyme e1, putative (Leishmania donovani (strain BPK282A1)) (UniProt E9BSI1); assay: Leishmania donovani Ubiquitin Activating Enzyme (LdE1); type: functional; settings: 30 µM
T1 sequence (whole entry): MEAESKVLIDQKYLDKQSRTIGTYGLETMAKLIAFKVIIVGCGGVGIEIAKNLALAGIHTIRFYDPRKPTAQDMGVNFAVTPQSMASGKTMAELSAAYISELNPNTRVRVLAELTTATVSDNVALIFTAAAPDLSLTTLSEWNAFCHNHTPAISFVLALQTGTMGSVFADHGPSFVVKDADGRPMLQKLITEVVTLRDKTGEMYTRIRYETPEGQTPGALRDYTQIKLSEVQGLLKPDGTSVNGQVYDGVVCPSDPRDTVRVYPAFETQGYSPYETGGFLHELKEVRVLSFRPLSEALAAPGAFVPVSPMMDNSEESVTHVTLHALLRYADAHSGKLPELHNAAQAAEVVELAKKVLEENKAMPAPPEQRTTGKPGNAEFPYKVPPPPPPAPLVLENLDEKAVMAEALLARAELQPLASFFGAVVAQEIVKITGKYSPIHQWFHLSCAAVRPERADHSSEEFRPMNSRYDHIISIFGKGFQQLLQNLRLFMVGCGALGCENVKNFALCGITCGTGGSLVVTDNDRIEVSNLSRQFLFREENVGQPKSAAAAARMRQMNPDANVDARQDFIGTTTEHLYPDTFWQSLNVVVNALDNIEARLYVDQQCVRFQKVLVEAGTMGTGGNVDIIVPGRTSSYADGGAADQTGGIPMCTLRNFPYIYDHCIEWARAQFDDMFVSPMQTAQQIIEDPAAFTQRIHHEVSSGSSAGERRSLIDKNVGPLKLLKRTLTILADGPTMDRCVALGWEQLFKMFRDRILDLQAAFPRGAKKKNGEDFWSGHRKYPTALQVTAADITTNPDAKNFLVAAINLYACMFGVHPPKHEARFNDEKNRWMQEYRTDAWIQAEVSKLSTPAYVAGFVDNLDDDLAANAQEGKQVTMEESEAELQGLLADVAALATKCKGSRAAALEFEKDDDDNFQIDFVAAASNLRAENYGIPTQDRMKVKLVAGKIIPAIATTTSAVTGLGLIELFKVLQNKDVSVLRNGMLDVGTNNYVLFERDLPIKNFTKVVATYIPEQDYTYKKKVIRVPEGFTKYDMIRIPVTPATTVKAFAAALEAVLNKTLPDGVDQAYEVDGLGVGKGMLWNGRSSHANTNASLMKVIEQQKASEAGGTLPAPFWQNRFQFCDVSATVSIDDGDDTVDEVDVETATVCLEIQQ

[3] = target: AMP-activated protein kinase, AMPK (Homo sapiens) (UniProt P54646+O43741+P54619+Q9UGJ0+Q9Y478+Q13131+Q9UGI9); assay: AMP-dependent Kinase enzyme assay. An in vitro enzyme assay that detects ADP turnover that is directly proportional to AMPK activity. This uses naive AMPK that is activated during the assay with MK-8722; type: functional; settings: 30 µM
[4] = target: Sialic acid-binding Ig-like lectin 9 (Homo sapiens) (UniProt Q9Y336); assay: Hs-Siglec9 ALPHAscreen SOP 20170721; settings: 10 µM
Sialic acid-binding Ig-like lectin 9 (Homo sapiens), sequence (Q9Y336 whole entry): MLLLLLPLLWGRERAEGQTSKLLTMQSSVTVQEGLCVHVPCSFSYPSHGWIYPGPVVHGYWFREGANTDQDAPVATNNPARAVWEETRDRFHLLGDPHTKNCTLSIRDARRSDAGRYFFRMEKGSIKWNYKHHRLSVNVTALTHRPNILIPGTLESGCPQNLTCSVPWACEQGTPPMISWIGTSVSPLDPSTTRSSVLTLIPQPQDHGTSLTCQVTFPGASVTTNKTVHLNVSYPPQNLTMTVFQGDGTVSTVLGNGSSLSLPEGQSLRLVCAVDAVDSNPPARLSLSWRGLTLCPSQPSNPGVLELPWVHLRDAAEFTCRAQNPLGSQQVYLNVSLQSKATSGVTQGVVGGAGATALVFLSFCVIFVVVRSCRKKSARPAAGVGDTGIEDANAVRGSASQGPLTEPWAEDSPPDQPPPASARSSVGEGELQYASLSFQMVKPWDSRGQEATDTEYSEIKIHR

Trypanosoma cruzi = assay: Trypanosoma cruzi phosphomannomutase and mannose-1-phosphate guanylyltransferase assay; type: functional; settings: 10 µM
[5] = target: T2, Arginase-2, mitochondrial (Homo sapiens) (UniProt P78540); assay: in vitro enzyme assay to detect the production of urea directly proportional to the activity of Arginase II; type: functional; settings: 33.3 µM; note: in the data most compounds retested in dose-response had high values
T2 sequence (whole entry): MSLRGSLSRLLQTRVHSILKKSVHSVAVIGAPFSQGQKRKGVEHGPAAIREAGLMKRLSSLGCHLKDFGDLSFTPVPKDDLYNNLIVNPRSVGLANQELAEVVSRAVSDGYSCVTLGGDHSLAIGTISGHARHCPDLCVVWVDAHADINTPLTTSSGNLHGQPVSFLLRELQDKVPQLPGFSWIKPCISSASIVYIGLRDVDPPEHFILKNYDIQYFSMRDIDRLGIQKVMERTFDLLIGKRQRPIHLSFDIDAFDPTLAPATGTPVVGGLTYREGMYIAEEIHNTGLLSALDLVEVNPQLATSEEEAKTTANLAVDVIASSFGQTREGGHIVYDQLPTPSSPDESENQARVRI

[6] = target: T3, Proteasome subunit beta (Trypanosoma cruzi) (UniProt O96673); assay: Trypanosoma cruzi proteasome chymotrypsin-like activity (TcProtChymo) assay.; note: in the data most compounds retested in dose-response had high values; type: functional; settings: 9.37 µM
T3 sequence (whole entry): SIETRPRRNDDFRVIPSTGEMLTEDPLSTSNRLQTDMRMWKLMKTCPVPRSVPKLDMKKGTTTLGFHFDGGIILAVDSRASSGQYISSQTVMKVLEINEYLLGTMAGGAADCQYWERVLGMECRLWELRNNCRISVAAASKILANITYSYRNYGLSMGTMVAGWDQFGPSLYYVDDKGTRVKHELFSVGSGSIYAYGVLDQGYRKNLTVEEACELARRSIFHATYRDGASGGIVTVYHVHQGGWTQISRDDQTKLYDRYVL

Homo sapiens = organism: Homo sapiens; assay: To identify inhibition of the IFN signalling (Jak-Stat) pathway via expression of an eGFP reporter gene under the control of an IFN-stimulated response element (ISRE) containing MxA promoter.; type: functional; settings: 30 µM
[7] = target: T4, Tyrosyl-tRNA synthetase, putative (Trypanosoma cruzi (strain CL Brener)) (UniProt Q4DSP6); assay: Trypanosoma cruzi tyrosyl tRNA synthetase (TcYRS) _High Tyrosine SOP; type: functional; settings: 30 µM; note: in the data most compounds retested in dose-response had high values
T4 sequence (whole entry): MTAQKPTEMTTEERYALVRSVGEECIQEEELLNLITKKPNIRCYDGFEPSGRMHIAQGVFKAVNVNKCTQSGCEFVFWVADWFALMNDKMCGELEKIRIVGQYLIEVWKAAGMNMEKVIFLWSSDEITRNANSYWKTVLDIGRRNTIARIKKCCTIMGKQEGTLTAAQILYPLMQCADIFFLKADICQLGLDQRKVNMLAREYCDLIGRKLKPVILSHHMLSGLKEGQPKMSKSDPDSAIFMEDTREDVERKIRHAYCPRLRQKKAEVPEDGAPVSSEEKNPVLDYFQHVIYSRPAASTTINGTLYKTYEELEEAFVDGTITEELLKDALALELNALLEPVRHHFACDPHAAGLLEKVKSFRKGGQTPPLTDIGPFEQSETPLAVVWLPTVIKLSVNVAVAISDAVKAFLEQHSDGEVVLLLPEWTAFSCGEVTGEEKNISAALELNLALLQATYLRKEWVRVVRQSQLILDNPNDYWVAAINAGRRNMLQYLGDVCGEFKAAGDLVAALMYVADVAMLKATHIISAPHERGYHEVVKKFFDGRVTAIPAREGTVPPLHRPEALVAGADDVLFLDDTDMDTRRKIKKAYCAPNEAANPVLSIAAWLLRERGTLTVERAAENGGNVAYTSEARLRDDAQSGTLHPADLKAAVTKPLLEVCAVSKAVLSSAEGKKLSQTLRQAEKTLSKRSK

[8] = target: T4, Tyrosyl-tRNA synthetase, putative (Trypanosoma cruzi (strain CL Brener)); assay: Trypanosoma cruzi tyrosyl tRNA synthetase (TcYRS) SOP; type: functional; settings: 30 µM
[9] = target: Chromo domain-containing protein 1 (Saccharomyces cerevisiae (strain ATCC 204508 / S288c) (Baker's yeast)) (UniProt P32657); assay: ScCHD-1 Enzyme Inhibition Assay; type: functional; settings: 30 µM; note: in the data most compounds retested in dose-response had high values
Chromo domain-containing protein 1 (Saccharomyces cerevisiae (strain ATCC 204508 / S288c) (Baker's yeast)), sequence (P32657 whole entry, the tested form may be a part): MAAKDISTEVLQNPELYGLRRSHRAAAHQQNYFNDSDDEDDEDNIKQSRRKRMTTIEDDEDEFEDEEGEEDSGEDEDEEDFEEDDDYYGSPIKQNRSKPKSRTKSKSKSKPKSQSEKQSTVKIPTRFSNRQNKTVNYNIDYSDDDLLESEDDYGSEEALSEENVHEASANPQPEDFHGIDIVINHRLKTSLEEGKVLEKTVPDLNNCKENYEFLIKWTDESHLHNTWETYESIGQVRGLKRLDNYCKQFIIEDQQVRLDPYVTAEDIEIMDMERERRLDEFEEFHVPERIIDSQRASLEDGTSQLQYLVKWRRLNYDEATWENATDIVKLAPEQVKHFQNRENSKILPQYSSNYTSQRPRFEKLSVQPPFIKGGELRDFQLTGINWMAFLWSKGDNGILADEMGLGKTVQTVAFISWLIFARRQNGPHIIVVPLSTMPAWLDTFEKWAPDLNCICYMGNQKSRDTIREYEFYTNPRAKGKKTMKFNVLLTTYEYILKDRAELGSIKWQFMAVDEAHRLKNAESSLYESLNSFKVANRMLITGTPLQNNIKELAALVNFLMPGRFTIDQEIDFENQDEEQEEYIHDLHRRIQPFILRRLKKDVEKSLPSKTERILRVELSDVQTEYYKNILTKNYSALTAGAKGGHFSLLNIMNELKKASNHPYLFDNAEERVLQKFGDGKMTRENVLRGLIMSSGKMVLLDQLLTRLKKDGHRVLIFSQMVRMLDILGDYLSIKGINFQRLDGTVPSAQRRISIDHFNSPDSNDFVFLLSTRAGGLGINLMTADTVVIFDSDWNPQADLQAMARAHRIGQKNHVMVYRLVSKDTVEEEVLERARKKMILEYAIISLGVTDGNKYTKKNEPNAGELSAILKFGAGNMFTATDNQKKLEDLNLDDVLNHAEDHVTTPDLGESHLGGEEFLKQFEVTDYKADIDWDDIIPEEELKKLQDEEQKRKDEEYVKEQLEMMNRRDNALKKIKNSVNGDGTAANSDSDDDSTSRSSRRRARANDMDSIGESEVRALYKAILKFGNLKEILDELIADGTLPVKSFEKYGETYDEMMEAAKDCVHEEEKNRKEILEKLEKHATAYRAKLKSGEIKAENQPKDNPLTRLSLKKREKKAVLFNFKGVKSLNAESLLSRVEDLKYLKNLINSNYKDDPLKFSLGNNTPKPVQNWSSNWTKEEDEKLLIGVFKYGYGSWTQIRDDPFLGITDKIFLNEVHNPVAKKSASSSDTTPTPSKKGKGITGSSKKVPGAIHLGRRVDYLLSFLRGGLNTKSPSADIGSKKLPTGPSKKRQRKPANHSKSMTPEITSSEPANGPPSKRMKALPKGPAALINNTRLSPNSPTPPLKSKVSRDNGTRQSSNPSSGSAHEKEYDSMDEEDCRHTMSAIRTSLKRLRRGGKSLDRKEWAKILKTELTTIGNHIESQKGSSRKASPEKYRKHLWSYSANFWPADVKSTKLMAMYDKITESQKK

Protein translocase subunit SecA (Escherichia coli (strain K12)), sequence (P10408 whole entry): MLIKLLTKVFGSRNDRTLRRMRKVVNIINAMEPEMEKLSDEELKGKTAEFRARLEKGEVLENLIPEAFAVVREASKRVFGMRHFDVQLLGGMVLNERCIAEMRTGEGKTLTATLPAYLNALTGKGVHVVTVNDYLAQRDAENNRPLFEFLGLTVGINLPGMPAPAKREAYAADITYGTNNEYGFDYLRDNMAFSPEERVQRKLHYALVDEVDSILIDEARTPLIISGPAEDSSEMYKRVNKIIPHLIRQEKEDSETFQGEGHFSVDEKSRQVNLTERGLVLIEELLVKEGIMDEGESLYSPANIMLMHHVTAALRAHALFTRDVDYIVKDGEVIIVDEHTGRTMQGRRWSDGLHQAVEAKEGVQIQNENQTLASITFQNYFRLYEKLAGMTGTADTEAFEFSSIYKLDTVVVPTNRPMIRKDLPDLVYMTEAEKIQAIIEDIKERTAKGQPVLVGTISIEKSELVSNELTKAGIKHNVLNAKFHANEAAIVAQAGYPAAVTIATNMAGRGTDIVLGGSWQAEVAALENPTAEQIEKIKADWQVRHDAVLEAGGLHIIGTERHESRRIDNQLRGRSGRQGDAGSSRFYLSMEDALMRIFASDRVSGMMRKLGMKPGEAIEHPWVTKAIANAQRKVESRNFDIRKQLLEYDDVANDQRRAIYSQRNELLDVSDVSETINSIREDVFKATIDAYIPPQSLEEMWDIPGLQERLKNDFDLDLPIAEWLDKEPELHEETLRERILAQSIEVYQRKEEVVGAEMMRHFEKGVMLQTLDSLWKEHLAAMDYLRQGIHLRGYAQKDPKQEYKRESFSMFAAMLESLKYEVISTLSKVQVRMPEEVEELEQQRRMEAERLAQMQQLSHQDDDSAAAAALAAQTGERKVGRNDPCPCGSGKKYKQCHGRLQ

Structure (SMILES) | Percent Effect [1] | Percent Effect [2] | Percent Effect [3] | Percent Effect [4] | Percent Effect (Trypanosoma cruzi) | Percent Effect [5] | Percent Effect [6] | Percent Effect (Homo sapiens) | Percent Effect [7] | Percent Effect [8] | Percent Effect [9]
Cc1nnc(N2CC[C@H]3C[C@H](C(=O)N4CCOCC4)O[C@H]3C2)s1 | -2.55% | 0% | 5.32% | 2.05% | 0.0978% | -0.955% | 14.6% | -19.4% | 1.08% | 5.13% | 1.53%
CC(C)(C)OC(=O)N1CCN(C(=O)c2sccc2C2CC2)CC1 | -1.99% | 8.86% | 5.24% | 1.31% | -2.56% | 9.25% | 6.17% | -13.8% | 3.12% | 5.06% | -5.68%
O=C(Cn1cc(I)cn1)Nc1cccnc1 | -7.8% | 0% | 2.58% | 6.82% | 1.85% | -10.7% | 16.4% | 4.4% | 3.19% | 7.79% | -7.88%
CC(NC(=O)c1cccs1)C(=O)NCc1cccnc1N1CCCCC1 (stereo not given) | -5.05% | 15.6% | 4.11% | 3.01% | -3.93% | 0.712% | 9.46% | 10.2% | 1.94% | 7.32% | -4.16%
CC(C)c1n[nH]c(C2CN(C(=O)CCn3ccccc3=O)CCO2)n1 (stereo not given) | -3.88% | 1.27% | 3.8% | -2.89% | -3.18% | -2.37% | 2.92% | -3.42% | 3.12% | 7.59% | -5.25%
O[C@H]1CCN(Cc2ccoc2)[C@H]1Cc1cccnc1 | -6.91% | 0% | 3.99% | -6.85% | -1.16% | -54.7% | 5.47% | 13.5% | 4.17% | 2.5% | -9.55%
O=C1N(Cc2ccccc2F)CCCC12CCN(C1CCSCC1)C2 (stereo not given) | -1.79% | -8% | -0.682% | 0.979% | -1.46% | 3.65% | 8.37% | -10.4% | 8.2% | 8.64% | 0.67%
N#Cc1ccc(CNCC(C(=O)N2CCOCC2)c2ccccc2)cc1 (stereo not given) | -2.65% | 10.4% | -4.88% | 7.63% | 2.06% | -75.9% | 4.16% | -2.22% | 4.3% | 13.6% | -3.12%
CCOc1ccc(Cl)c(C(=O)N2CCN(CCO)CC2)n1 | -5.67% | 10.4% | -0.195% | 9% | -3% | 0.356% | 4.05% | 5.42% | 4.85% | 9.76% | -4.45%
CCc1nc2n(n1)CC(NCc1nc(C)ccc1O)CC2 (stereo not given) | -5.74% | 7.89% | 1.61% | 1.6% | 5.16% | -2.37% | 5.85% | -1.01% | 0% | 10.4% | -1.98%
CN(C)CCOCC1CN(C(=O)[C@H]2CCCO2)Cc2ccnn2C1 (stereo not given in full) | -0.666% | 0% | -0.823% | 5.06% | -1.35% | -46.1% | 2.91% | -2.46% | 1.04% | -55% | 3.03%
Cn1cc(CN2CCCn3cnc(COCC4CC4)c3C2)cn1 | -4.51% | 8% | -1.37% | 1.51% | 6.95% | -55.7% | 7.69% | -4.29% | 4.17% | 15% | -7.64%
CC(C)(C)NC(=O)C1CSCN1S(=O)(=O)c1cccc(F)c1 (stereo not given) | 1.74% | 8.22% | -2.49% | -2.56% | -8.81% | 0.909% | 20.2% | 12.2% | 3.23% | 10% | -1.73%
O=C(CCOCc1ccccc1)N1CCCC1c1noc(C2CC2)n1 (stereo not given) | -0.0528% | 21.6% | -9.42% | 3.05% | 1.23% | -10.4% | 5.22% | 4.41% | -23.1% | 25.9% | -10%
Cc1cc(CN(C)C(=O)C2CCS(=O)(=O)C2)no1 (stereo not given) | 0.281% | 18.2% | -1.29% | -9.12% | 4.21% | 2.74% | 14% | 31.4% | 5.71% | 21.2% | -8.16%
Cc1cc(F)cc(S(=O)(=O)NCCCN2CCC(O)CC2)c1 | 1.42% | 15.6% | 0.172% | 0.431% | -0.688% | 5.52% | 14.6% | 10.8% | 7.53% | 23.5% | 1.36%
Cc1ncnc2c1CCN(c1cc(C(F)(F)F)ncn1)CC2 | -2.66% | 13.3% | -0.456% | -3.31% | -3.09% | -58.2% | 13.7% | 4.55% | 0% | 2.5% | -7.43%
COc1ccc(S(=O)(=O)N2CCC(S(C)(=O)=O)CC2)cc1C | -3.14% | 7.79% | 3.88% | 0.29% | 4.04% | 1.94% | 4.7% | -5.43% | 3.17% | 11.5% | -6.76%
CN(CC(=O)N1CCN(c2ncccn2)CC1)c1ccc(Cl)cn1 | 0.47% | 8.11% | -0.12% | 10.1% | 5.79% | 14.3% | 9.83% | 16.3% | 4.76% | 14.6% | -1.14%
Cc1[nH]c(=O)[nH]c(=O)c1CN1CCCC(CCc2c(F)cccc2F)C1 (stereo not given) | -0.639% | 8.11% | -5.43% | 13.8% | 1.16% | 1.91% | 9.14% | 5.92% | 3.7% | -9.76% | -1.15%
